# Test results from PubChem BioAssay (EPA / NIEHS).
# Inconclusive results are not listed. A structure can be active in one record and inactive in another. Calls of active or inactive are those of the source. The calls were made as follows, unless noted: active = hit-call score of the fitted dose curve at least 0.9, where 1 is the maximum; inconclusive = response in the unintended direction; inactive = score below 0.9.
# Tests used:
# [1] = TOX21_PR_BLA_Followup_Agonist_viability: Viability Assessment in the Tox21 HEK293 Progesterone Receptor (PR) Agonism Beta-lactamase Follow-Up Assay (AID 2283935);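 also: signal loss means lower viability so actives are cytotoxic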
# Outline: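 Multiplexed viability counter-screen: ATP-coupled luciferase signal measured after 30 min at room temperature, following 16 hr compound treatment of PR-UAS-bla HEK293T cells grown in charcoal-stripped serum.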
# [2] = TOX21_PR_BLA_Followup_Antagonist_viability: Viability Assessment in the Tox21 HEK293 Progesterone Receptor (PR) Antagonism Beta-lactamase Follow-Up Assay (AID 2283936);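 also: hits lower the luminescence signal meaning cytotoxicity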
# Outline: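 PR-UAS-bla HEK293T cells (3,000/well, 2% charcoal-stripped FBS) given compound plus R5020 agonist, 16 h at 37C. CellTiter-Glo added after bla read, 30 min at room temperature; luminescence loss indicates cytotoxicity.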
# [3] = TOX21_PR_LUC_Followup_Antagonist_viability: Viability Assessment in the Tox21 HEK293 Progesterone Receptor (PR) Antagonism Luciferase Follow-Up Assay (AID 2283940)
# Outline: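 Cellular ATP, measured with luciferase-coupled CellTiter-Glo, served as the viability endpoint after HEK293-PR-A-luc cells were exposed to test compounds for 16 h at 37C.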
# [4] = TOX21_PR_LUC_Followup_Agonist_viability: Viability Assessment in the Tox21 HEK293 Progesterone Receptor (PR) Agonism Luciferase Follow-Up Assay (AID 2283941);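 also: loss of signal means cytotoxicity so actives lower viability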
# Outline: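 Luminescent ATP quantitation (CellTiter-Glo) serves as the read-out; a drop flags cytotoxic compounds. Cells are HEK293-PR-A-luc grown in 10% charcoal-stripped FBS, plated 3,000/well, and exposed to compound for 16 h.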
# [5] = biological target: human CYP19A1, CYP19A1 (gene 1588) (UniProt P11511); test: NVS_ADME_hCYP19A1: NovaScreen (NVS) CYP450-related Enzyme Activity (ADME) Assay for human CYP19A1 (AID 2283098);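 as to AC50: potency for inhibitors seen as loss of fluorescent enzyme signal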
# Outline: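 Cell-free enzyme assay with recombinant protein and a specific fluorogenic substrate, read by fluorescence intensity 0.5 h after dosing. Primary screen ran in duplicate at 10 uM; actives were retested in concentration series. Loss of signal versus acetonitrile baseline.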
# [6] = biological target: human Norepinephrine Transporter (NET), SLC6A2 (gene 6530) (UniProt P23975); test: NVS_TR_hNET: NovaScreen (NVS) Transporter Assay for human Norepinephrine Transporter (NET) (AID 2283377);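 also: cell-free membrane protein extracted from CHO cells expressing human NET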
# Outline: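 Radioligand binding to human NET in cell-free CHO-derived protein preparations, read by filter-based scintillation counting 1 hour after dosing. Loss of signal versus DMSO baseline indicated displacement; primary screening in duplicate at 25 uM, actives then titrated.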
# [7] = biological target: AR (gene 367) (UniProt P10275); test: ACEA_AR_antagonist_80hr: ACEA Biosciences xCELLigence Real-Time Cell Analysis on Androgen Receptor Antagonism for Proliferation (AID 2283787);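 also: 22Rv1 human prostate cancer cells with growth followed by electrical impedance; hits lower the impedance growth signal relative to DMSO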
# Outline: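 Impedance readout (RT-CES), 80 h post-dose; loss-of-signal vs DMSO baseline. 22Rv1 cells in assay medium. Compounds: 8-pt 1:4 series, max 100 uM final, up to 0.5% DMSO; n = 2.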
# [8] = CCTE_Simmons_CellTiterGLO_HEK293T: Viability Assessment in CCTE's Assays for Thyroperoxidase (TPO) Inhibition, Simmons Lab (AID 2283665);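 as to AC50: cells exposed to compound for 24 h before readout; actives reduce ATP signal below DMSO vehicle meaning cytotoxicity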
# Outline: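 Cytotoxicity counter-screen: human HEK293T cells in low-serum (1% FBS) medium receive test chemical, 5 nM to 87.5 uM final, for 24 h; ATP is quantified by luciferase luminescence.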
# [9] = tested on: DIO1 (gene 1733); test: CCTE_GLTED_hDIO1: CCTE's human Deiodinase 1 (DIO1) Inhibition Assay, Great Lakes Toxicology and Ecology Division (GLTED) Lab (AID 2283987);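 also: isolated human DIO1 enzyme in a cell-free setup rather than cells; enzyme activity read as free iodide liberated from substrate via Sandell-Kolthoff colorimetry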
# Outline: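 Inhibition of human deiodinase 1 is scored as reduced iodide liberation after a 3 h enzyme–chemical incubation, detected colorimetrically by the Sandell-Kolthoff reaction against DMSO controls.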
# [10] = tested on: DIO2 (gene 1734); test: CCTE_GLTED_hDIO2: CCTE's human Deiodinase 2 (DIO2) Inhibition Assay, Great Lakes Toxicology and Ecology Division (GLTED) Lab (AID 2284050)
# Outline: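 In this cell-free test, chemicals are exposed to human deiodinase type 2 for 3 hours. Released iodide is determined spectrophotometrically via the Sandell-Kolthoff method, and signal loss relative to DMSO is fitted.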
# [11] = tested on: DIO3 (gene 1735); test: CCTE_GLTED_hDIO3: CCTE's human Deiodinase 3 (DIO3) Inhibition Assay, Great Lakes Toxicology and Ecology Division (GLTED) Lab (AID 2284055);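 also: potency is for inhibition seen as loss of released iodide signal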
# Outline: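 Enzyme activity is tracked as iodide release from substrate by recombinant human DIO3 over 3 h with chemical present. A second Sandell-Kolthoff step converts iodide to an absorbance signal, fitted relative to DMSO.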
# [12] = CEETOX_H295R_ESTRADIOL: CeeTox H295R High-throughput Steroidogenesis Assay for Estradiol (AID 2283440; active = hit-call score of the fitted dose curve at least 0.9, where 1 is the maximum; inactive = score below 0.9;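 also: estradiol secreted into medium quantified by LC-MS/MS after dansyl derivatisation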); conditions: actives raise or lower the signal
# Outline: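 Estradiol secreted into the medium was measured by tandem mass spectrometry after liquid-liquid extraction and dansylation. Human H295R cells had been forskolin-primed (10 uM, 48 h) before a 48 h chemical exposure with 0.1% DMSO.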
# [13] = CEETOX_H295R_ESTRONE: CeeTox H295R High-throughput Steroidogenesis Assay for Estrone (AID 2283441; active = hit-call score of the fitted dose curve at least 0.9, where 1 is the maximum; inactive = score below 0.9;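 also: estrone secreted into medium measured by LC-MS/MS after dansyl derivatization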;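 as to AC50: human adrenal H295R cells prestimulated with forskolin for two days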); conditions: actives raise or lower the signal
# Outline: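 H295R cells; 48 h forskolin (10 uM) prestimulation; 48 h compound exposure, 0.1% DMSO final. Medium estrone: MTBE extraction, dansyl derivatization, HPLC-MS/MS. Bidirectional fit vs DMSO.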
# [14] = biological target: rat CYP2C12, Cyp2c12 (gene 25011) (UniProt P11510); test: NVS_ADME_rCYP2C12: NovaScreen (NVS) CYP450-related Enzyme Activity (ADME) Assay for rat CYP2C12 (AID 2283119)
# Outline: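 Cell-free recombinant rat CYP2C12 activity read by fluorescence 0.5 h after dosing; loss of signal versus acetonitrile control. Primary screen in duplicate at 10 uM; actives then run in concentration-response format.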
# [15] = biological target: rat CYP2D1, Cyp2d1 (gene 266684) (UniProt P10633); test: NVS_ADME_rCYP2D1: NovaScreen (NVS) CYP450-related Enzyme Activity (ADME) Assay for rat CYP2D1 (AID 2283122)
# Outline: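 Cell-free fluorescence enzyme-activity assay on extracted rat CYP2D1 protein, read 0.75 h after dosing. Primary screen in duplicate at 10 uM; qualifying chemicals then run in concentration-response to 20 uM max, loss-of-signal versus acetonitrile baseline.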
# [16] = biological target: human Mitogen-Activated Protein Kinase 1 (MAPK 1), MAPK1 (gene 5594) (UniProt P28482); test: NVS_ENZ_hMAPK1: NovaScreen (NVS) Enzymatic Assay for human Mitogen-Activated Protein Kinase 1 (MAPK 1) (AID 2283175)
# Outline: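 Cell-free recombinant human MAPK1 enzymatic assay, fluorescence/electrophoretic mobility shift read at 1 h; loss of signal vs DMSO. Primary screen in duplicate at 25 uM; actives (e.g. ≥30% inhibition) run as concentration-response up to 50 uM.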
# [17] = biological target: human p21 Activated Kinase 4 (PAK4), PAK4 (gene 10298) (UniProt O96013); test: NVS_ENZ_hPAK4: NovaScreen (NVS) Enzymatic Assay for human p21 Activated Kinase 4 (PAK4) (AID 2283189)
# Outline: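 Cell-free recombinant human PAK4 activity assay; fluorescent substrate and product separated by electrophoretic mobility shift, read 1 h after dosing. Initially tested in duplicate at 25 uM, relative to DMSO baseline.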
# [18] = biological target: human Tyrosine Protein Kinase Receptor Tie-2 (Tie2), TEK (gene 7010) (UniProt Q02763); test: NVS_ENZ_hTie2: NovaScreen (NVS) Enzymatic Assay for human Tyrosine Protein Kinase Receptor Tie-2 (Tie2) (AID 2283225)
# Outline: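 Recombinant human Tie2 kinase activity was read cell-free by fluorescence with electrophoretic mobility shift, 1 hour after dosing. The screen used 25 uM in duplicate, then concentration-response up to 50 uM. Signal loss was scored against DMSO.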
# [19] = biological target: rat Neurotensin Receptor (NTS), Ntsr1 (gene 366274) (UniProt P20789); test: NVS_GPCR_rNTS: NovaScreen (NVS) G Protein-Coupled Receptor Assay for rat Neurotensin Receptor (NTS) (AID 2283308)
# Outline: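 Rat forebrain membranes; radioligand binding with competitive displacement, read by filter-based scintillation counting 1 h after dosing. Primary screen in duplicate at 25 uM; actives (e.g., 30% inhibition) rerun in concentration-response up to 50 uM, loss-of-signal versus DMSO.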
# [20] = biological target: human NIMA (Never In Mitosis Gene A)-Related Kinase 2 (NEK2), NEK2 (gene 4751) (UniProt P51955); test: NVS_ENZ_hNEK2: NovaScreen (NVS) Enzymatic Assay for human NIMA (Never In Mitosis Gene A)-Related Kinase 2 (NEK2) (AID 2283188)
# Outline: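 Cell-free NEK2 enzyme activity after 1 h exposure, read by fluorescence with electrophoretic mobility shift separating substrate and product. Primary screen in duplicate at 25 uM; actives then run as concentration series. Loss of signal versus DMSO scored.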
# Sequence of rat CYP2C12, Cyp2c12 (gene 25011) (P11510 whole entry, looked up): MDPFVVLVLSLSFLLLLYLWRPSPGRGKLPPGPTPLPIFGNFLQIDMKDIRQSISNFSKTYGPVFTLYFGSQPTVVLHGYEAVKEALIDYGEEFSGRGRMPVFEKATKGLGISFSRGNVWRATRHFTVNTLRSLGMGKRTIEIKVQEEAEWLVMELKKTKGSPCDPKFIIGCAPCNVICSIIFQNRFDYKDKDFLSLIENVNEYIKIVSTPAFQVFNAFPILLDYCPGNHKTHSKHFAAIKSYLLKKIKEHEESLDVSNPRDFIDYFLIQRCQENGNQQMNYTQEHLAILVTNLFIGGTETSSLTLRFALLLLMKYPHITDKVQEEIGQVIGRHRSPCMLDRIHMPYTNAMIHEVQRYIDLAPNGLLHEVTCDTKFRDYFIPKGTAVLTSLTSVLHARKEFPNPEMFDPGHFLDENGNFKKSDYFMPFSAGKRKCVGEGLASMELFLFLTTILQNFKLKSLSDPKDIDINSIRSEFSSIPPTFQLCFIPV
# Sequence of human CYP19A1, CYP19A1 (gene 1588) (P11511 whole entry, looked up): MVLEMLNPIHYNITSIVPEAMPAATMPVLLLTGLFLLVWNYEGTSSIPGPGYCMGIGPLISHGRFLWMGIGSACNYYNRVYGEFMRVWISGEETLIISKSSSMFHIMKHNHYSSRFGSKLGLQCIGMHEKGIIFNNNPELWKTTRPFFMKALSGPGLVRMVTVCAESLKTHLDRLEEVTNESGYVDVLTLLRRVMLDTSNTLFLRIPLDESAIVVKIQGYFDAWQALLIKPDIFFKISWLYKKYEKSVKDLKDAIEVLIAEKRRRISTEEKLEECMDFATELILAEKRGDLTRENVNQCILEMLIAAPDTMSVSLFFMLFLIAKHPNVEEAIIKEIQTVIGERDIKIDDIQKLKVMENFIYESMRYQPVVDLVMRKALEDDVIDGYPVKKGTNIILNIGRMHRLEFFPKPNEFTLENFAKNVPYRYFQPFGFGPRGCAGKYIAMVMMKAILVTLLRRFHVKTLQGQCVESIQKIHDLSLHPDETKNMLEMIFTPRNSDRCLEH
# Sequence of rat CYP2D1, Cyp2d1 (gene 266684) (P10633 whole entry, looked up): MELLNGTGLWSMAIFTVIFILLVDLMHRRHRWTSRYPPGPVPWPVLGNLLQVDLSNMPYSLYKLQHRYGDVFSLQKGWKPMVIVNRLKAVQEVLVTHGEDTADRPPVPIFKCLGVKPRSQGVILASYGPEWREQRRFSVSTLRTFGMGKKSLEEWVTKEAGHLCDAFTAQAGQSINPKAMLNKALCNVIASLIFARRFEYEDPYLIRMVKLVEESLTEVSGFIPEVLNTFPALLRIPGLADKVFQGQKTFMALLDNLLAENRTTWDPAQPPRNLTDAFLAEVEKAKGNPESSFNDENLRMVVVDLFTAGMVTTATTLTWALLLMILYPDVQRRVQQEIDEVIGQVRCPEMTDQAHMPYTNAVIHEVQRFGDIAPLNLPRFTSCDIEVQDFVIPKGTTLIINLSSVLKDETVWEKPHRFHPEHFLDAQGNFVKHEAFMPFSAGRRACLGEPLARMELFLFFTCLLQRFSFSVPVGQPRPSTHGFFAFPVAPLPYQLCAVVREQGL
# Sequence of human NIMA (Never In Mitosis Gene A)-Related Kinase 2 (NEK2), NEK2 (gene 4751) (P51955 whole entry, looked up): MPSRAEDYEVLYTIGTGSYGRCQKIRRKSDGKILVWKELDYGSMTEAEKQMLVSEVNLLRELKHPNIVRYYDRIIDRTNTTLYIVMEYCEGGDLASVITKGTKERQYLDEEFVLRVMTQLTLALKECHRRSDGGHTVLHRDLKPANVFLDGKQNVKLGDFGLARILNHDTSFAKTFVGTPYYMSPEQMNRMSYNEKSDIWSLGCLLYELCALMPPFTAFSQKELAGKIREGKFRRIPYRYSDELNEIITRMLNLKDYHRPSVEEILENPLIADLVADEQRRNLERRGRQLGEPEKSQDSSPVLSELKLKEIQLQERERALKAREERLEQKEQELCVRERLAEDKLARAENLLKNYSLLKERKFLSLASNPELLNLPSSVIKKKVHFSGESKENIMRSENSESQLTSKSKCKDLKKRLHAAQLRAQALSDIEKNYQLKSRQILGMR
# Sequence of human Tyrosine Protein Kinase Receptor Tie-2 (Tie2), TEK (gene 7010) (Q02763 whole entry, looked up): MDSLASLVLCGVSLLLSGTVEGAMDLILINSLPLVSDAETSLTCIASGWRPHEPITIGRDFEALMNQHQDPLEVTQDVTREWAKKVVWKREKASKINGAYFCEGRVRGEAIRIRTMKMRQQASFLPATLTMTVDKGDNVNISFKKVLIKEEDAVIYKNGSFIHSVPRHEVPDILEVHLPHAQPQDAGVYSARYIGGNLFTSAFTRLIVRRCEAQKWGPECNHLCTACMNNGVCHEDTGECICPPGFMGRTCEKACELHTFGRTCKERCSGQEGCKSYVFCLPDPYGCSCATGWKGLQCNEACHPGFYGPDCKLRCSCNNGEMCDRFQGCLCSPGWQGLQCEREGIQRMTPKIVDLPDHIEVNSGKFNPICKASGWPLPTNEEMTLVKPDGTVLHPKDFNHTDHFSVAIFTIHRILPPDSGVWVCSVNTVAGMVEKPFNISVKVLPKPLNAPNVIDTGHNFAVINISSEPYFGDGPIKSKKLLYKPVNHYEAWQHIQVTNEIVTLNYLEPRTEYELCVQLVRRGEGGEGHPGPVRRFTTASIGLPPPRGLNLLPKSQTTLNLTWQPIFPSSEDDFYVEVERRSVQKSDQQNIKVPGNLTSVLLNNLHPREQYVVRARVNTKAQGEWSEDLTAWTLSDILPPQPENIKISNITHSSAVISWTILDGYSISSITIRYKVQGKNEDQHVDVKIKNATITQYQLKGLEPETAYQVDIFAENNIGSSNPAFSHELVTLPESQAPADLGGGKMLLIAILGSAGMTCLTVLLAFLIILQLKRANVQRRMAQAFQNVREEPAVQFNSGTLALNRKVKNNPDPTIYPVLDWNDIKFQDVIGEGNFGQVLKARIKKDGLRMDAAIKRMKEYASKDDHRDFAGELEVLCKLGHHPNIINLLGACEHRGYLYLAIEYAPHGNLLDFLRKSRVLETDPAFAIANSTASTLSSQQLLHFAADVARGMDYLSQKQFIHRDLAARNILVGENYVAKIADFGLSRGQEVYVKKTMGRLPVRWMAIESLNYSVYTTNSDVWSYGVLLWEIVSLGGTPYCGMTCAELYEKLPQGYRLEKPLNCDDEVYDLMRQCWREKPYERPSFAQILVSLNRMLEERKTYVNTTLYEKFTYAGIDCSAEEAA
# Sequence of human p21 Activated Kinase 4 (PAK4), PAK4 (gene 10298) (O96013 whole entry, looked up): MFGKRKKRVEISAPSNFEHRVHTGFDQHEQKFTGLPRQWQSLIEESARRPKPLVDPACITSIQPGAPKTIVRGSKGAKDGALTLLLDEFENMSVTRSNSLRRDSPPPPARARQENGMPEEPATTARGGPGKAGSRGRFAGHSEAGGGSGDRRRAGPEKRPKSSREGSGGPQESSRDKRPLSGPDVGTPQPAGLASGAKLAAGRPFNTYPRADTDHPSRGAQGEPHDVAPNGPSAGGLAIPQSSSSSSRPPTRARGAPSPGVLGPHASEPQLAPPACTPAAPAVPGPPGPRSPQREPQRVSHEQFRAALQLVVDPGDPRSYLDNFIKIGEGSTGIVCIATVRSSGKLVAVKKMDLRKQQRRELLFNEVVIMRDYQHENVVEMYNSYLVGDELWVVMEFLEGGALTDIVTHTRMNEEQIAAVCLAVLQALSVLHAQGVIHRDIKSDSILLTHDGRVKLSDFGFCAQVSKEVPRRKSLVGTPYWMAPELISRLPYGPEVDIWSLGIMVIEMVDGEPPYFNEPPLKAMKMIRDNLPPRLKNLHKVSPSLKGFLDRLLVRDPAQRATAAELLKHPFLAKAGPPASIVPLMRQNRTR
# Sequence of rat Neurotensin Receptor (NTS), Ntsr1 (gene 366274) (P20789 whole entry, looked up): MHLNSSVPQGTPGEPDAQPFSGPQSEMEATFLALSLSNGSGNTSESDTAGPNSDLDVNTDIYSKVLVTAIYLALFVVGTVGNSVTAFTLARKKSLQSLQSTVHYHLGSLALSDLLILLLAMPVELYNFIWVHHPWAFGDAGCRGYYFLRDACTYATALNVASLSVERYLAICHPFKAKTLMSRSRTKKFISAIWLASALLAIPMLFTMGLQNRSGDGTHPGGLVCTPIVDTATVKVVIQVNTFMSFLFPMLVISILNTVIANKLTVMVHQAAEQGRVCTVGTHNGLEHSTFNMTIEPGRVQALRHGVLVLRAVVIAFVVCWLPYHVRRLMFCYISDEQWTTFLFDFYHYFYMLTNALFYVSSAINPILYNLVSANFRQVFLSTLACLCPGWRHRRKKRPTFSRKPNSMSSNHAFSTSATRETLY
# Sequence of human Mitogen-Activated Protein Kinase 1 (MAPK 1), MAPK1 (gene 5594) (P28482 whole entry, looked up): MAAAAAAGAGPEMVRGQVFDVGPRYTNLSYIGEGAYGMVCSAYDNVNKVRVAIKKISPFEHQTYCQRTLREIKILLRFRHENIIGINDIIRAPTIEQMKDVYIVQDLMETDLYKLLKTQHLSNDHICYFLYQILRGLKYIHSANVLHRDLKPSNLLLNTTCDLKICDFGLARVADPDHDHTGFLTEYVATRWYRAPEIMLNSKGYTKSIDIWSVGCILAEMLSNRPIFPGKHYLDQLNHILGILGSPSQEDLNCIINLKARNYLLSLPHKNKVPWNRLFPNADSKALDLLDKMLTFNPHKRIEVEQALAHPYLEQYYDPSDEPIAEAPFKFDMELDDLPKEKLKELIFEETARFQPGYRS
structure (smiles),measurement,setting,value
CC(=O)c1cc2c(cc1C)C(C)(C)C(C)CC2(C)C (stereo not given),outcome,[1],inactive
same,outcome,[2],inactive
same,outcome,[3],inactive
same,outcome,[4],inactive
CC1(C)[C@H](C(=O)O[C@H](C#N)c2cccc(Oc3ccccc3)c2)[C@@H]1C=C(Br)Br,outcome,[5],inactive
same,AC50,[6],32.8 µM (active)
same,AC50,[7],50 µM (active)
same,outcome,[7],inactive
CC(C)(c1cc(Cl)c(O)c(Cl)c1)c1cc(Cl)c(O)c(Cl)c1,AC50,[8],90.8 µM (active)
same,outcome,[1],inactive
same,outcome,[2],inactive
same,outcome,[3],inactive
same,outcome,[4],inactive
same,AC50,[9],73.9 µM (active)
same,AC50,[10],94.3 µM (active)
same,AC50,[11],41.8 µM (active)
C=CC(=O)OCC(CC)CCCC (stereo not given),outcome,[8],inactive
same,AC50,[9],19.4 µM (active)
same,AC50,[10],23.8 µM (active)
same,AC50,[11],47 µM (active)
CCOP(=O)(OCC)Oc1ccc([N+](=O)[O-])cc1,AC50,[5],6.54 µM (active)
O=[N+]([O-])c1ccc(Cl)cc1,outcome,[6],inactive
Cc1cc(C)c(C2=C(OC(=O)CC(C)(C)C)C3(CCCC3)OC2=O)c(C)c1,outcome,[12],inactive
same,AC50,[13],20.7 µM (active)
c1ccc(Nc2ccc3ccccc3c2)cc1,outcome,[12],inactive
same,outcome,[13],inactive
N#CSCSc1nc2ccccc2s1,AC50,[14],5.12 µM (active)
same,AC50,[15],0.926 µM (active)
CCCCOCCOCCOCc1cc2c(cc1CCC)OCO2,outcome,[14],inactive
same,AC50,[15],5.69 µM (active)
Cc1ccc(-c2cc(C(F)(F)F)nn2-c2ccc(S(N)(=O)=O)cc2)cc1,outcome,[16],inactive
O=Cc1ccccc1C=O,outcome,[17],inactive
Cc1nc(-c2ccc3c(c2)CCN(CCC2CCC(NC(=O)/C=C/c4ccc(F)cc4)CC2)CC3)no1 (stereo not given),AC50,[18],16.2 µM (active)
CCCCCCCCCCCCc1ccccc1S(=O)(=O)O,AC50,[17],18.1 µM (active)
c1ccc2[nH]c(-c3cscn3)nc2c1,outcome,[19],inactive
CN(C)c1ccc(C(=C2C=CC(=[N+](C)C)C=C2)c2ccc(N(C)C)cc2)cc1,AC50,[19],6.82 µM (active)
COCCOC[C@H](CC1(C(=O)NC2CCC(C(=O)O)CC2)CCCC1)C(=O)Oc1ccc2c(c1)CCC2 (stereo not given in full),outcome,[16],inactive
CN(C)c1ccc(N=NS(=O)(=O)O)cc1,outcome,[20],inactive
Nc1cccc2c(N)cccc12,outcome,[18],inactive
COc1cc(C(=O)NC2CCN(C)CC2)ccc1Nc1ncc2c(n1)N(C1CCCC1)CC(F)(F)C(=O)N2C,outcome,[20],inactive
